Results filed as inconclusive are left out. Calls of active or inactive are those of the source. Calls follow the shape of the dose curve; as a rule, active = well fitted activation curve with a large enough effect in the signal ratio in the repeat runs (not every such curve was filed as active); inconclusive = weak or mixed curves, or effect the other way; inactive = flat fitted curve, though single readings scatter; the % refers to the signal ratio.
Each molecule was assayed against Bile acid receptor (Homo sapiens) (UniProt Q96RI1) (assay: qHTS assay to identify small molecule agonists of the farnesoid-X-receptor (FXR) signaling pathway (AID 743220)). Settings: HEK293T FXR-UAS-bla, beta-lactamase FRET ratio, 16 h; series mostly up to 62.6 µM; activation: at the top concentration.
Sequence of Bile acid receptor (Homo sapiens) (Q96RI1 whole entry, looked up): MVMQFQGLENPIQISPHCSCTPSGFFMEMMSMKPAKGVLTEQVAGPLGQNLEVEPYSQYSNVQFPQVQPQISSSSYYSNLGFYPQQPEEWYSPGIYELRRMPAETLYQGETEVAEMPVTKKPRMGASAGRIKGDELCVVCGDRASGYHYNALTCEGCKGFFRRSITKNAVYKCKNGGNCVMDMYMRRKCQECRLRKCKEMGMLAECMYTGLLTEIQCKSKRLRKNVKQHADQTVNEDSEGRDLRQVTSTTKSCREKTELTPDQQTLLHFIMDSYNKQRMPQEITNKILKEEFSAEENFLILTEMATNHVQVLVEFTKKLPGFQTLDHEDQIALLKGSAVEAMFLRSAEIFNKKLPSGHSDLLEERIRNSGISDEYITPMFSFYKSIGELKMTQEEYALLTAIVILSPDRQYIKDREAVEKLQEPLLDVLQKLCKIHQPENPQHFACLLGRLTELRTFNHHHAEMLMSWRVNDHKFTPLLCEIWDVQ
Description: National Center for Advancing Translational Sciences [NCATS]
NIH Chemical Genomics Center [NCGC]
U.S. Environmental Protection Agency [EPA]
National Institutes of Environmental Health Sciences [NIEHS]
National Toxicology Program [NTP]
U.S. Food and Drug Administration [FDA]
The farnesoid-X-receptor (FXR), a nuclear hormone receptor, is highly expressed in liver, intestine, kidney and adrenal cortex. Natural ligands of FXR are the bile acids (Cholic acid, Chenodeoxy cholic acid etc). FXR is an important regulator of diverse metabolic pathways, including the bile acid homeostasis, lipid and glucose metabolisms. FXR regulates the expression of target genes by binding either as a monomer or as a heterodimer with the retinoid X receptor (RXR). Numerous studies have reported that FXR exerts protective function during cholestasis, diabetes, liver regeneration, and cancer. To identify compounds that activate FXR signaling, GeneBLAzer FXR-UAS-bla HEK 293T cell line (Invitrogen, Carlsbad, CA) containing a beta-lactamase reporter gene under the control of a UAS response element was used to screen the Tox21 10K compound library.
Tox21 Assay Protocol Summary:
FXR-bla cells were dispensed at 5000 cells/5uL/well in 1536-well black wall/clear bottom plates using a Multidrop Combi (Thermo Fisher Scientific, Waltham, MA) dispenser. After the assay plates were incubated at 37C and 5% CO2 for 5 h, 23 nL of compounds dissolved in DMSO, positive controls or DMSO only was transferred to the assay plate by a Pintool station (Kalypsys, San Diego, CA). The assay plates were incubated at 37C for 16 h. After 1 uL of LiveBLAzerTM B/G FRET substrate was added using a Bioraptr Flying Reagent Dispenser (FRD) workstation (Beckman Coulter, Indianapolis, IN), the plates were incubated at room temperature for 2 h, and fluorescence intensity was measured by an Envision plate reader (PerkinElmer, Shelton, CT).
With `CC(=O)CC/C=C(\C)CC/C=C(\C)CC/C=C(\C)CCC=C(C)C` the “activation” value was 5.98% (inactive). With `O=C1C=CCCC1` the “activation” value was -0.192% [at 81.1 µM] (inactive). In the case of `CCCCOC(=O)C(C)Oc1ccc(Oc2ccc(C(F)(F)F)cn2)cc1` (stereo not given), the “activation” value is reported as -0.683% (inactive). `Cc1cc(SC2=C(O)C[C@@](CCc3ccc(N)cc3)(C(C)C)OC2=O)c(C(C)(C)C)cc1CO` was tested, and the “activation” value was 1.14% (inactive). `CCCCCCCCCCCCCCCCCCCl` was tested, and the activation was 0.479% [at 5.95 µM] (inactive). In the case of `O=C(OCCOCCOCCOC(=O)c1ccccc1)c1ccccc1`, the “activation” value is reported as 1.98% (inactive). For `CCCC(=O)OCc1ccccc1`, the “activation” value was 0.282% (inactive). `CC(C)Cc1nccs1` was tested, and the “activation” value was 0.151% [at 81.1 µM] (inactive). With `O=C(O)c1cccnc1Nc1cccc(C(F)(F)F)c1` the “activation” value was -2.99% (inactive). With `CCCCOc1ccc(N)cc1` the “activation” value was -1.19% (inactive). With `CC(C)=CCCC(C)C=O` (stereo not given) the “activation” value was -4.69% (inactive). `CCOC(OCC)OCC` was tested, and the “activation” value was -2.21% (inactive). In the case of `COc1ccc(/C=C/c2cc(OC)cc(=O)o2)cc1`, the “activation” value is reported as -2.09% (inactive). For `O=C(O)c1cc(C(=O)O)c(C(=O)O)cc1C(=O)O`, the “activation” value was -0.518% (inactive). In the case of `Nc1cccc2c(=O)[nH][nH]c(=O)c12`, the “activation” value is reported as -1.91% [at 81.1 µM] (inactive). For `Oc1ccc(CCNCCCCCCNCCc2ccccc2)cc1O`, the “activation” value was 1.94% (inactive). `CCC(=O)O[C@]1(C(=O)COC)[C@@H](C)C[C@H]2[C@@H]3CCC4=CC(=O)C=C[C@]4(C)C3(F)[C@@H](O)C[C@@]21C` (stereo not given in full) was tested, and the “activation” value was -4.07% (inactive). `O=P(c1ccccc1)(c1ccccc1)c1ccccc1` was tested, and the “activation” value was 1.18% (inactive). `O=Cc1ccc(Cl)c([N+](=O)[O-])c1` was tested, and the “activation” value was -5.38% (inactive). `Clc1ccccc1-c1nc(-c2ccncc2)no1` was tested, and the “activation” value was 4.21% (inactive). `CCCC(=O)OCCC(C)C` was tested, and the “activation” value was 0.631% (inactive). `CC/C=C/CCO` was tested, and the “activation” value was -0.157% [at 81.1 µM] (inactive). For `[O-][n+]1ccc(Cl)cc1`, the “activation” value was -1.7% [at 81.1 µM] (inactive). `C1=COCCC1` was tested, and the “activation” value was -1.27% (inactive). With `CCOc1cc(OCC)c(C(C)=O)cc1OCC` the “activation” value was -0.786% (inactive). With `O=C(Nc1ccccc1)c1cc([N+](=O)[O-])ccc1Cl` the “activation” value was -6.45% (inactive). In the case of `C=CC(=O)NC(C)(C)C`, the “activation” value is reported as -0.898% (inactive). In the case of `O=C(O)c1ccccc1[N+](=O)[O-]`, the “activation” value is reported as -2.55% (inactive). In the case of `O=C(O)c1ccc2c(c1)nc(C(=O)NC1CCN(C3CC3)CC1)n2Cc1cc(-c2ccc(Cl)s2)on1`, the “activation” value is reported as -2.48% [at 29.1 µM] (inactive). In the case of `Clc1cc(Cl)c2c(c1)N=C1CCCCCN1C2`, the “activation” value is reported as -3.48% (inactive). In the case of `CC(C)NC(=O)c1ccccc1N`, the “activation” value is reported as -0.114% (inactive). In the case of `Nc1nc(Cl)nc2c1ncn2[C@H]1C[C@H](O)[C@@H](CO)O1`, the “activation” value is reported as -2.65% (inactive). In the case of `Cc1ccccc1CCO`, the “activation” value is reported as -0.157% (inactive). For `COc1ccc(CN(CCN(C)C)c2ncccn2)cc1`, the “activation” value was -0.0951% (inactive). `CCCCCCCCNC` was tested, and the “activation” value was 1.27% (inactive). For `CC(=O)Nc1ccccc1O`, the “activation” value was 0.869% (inactive). `Cc1cc(C)n(CO)n1` was tested, and the “activation” value was -2.8% (inactive). In the case of `C[C@@H](O)[C@H]1C(=O)N2C(C(=O)O)=C(S[C@@H]3CN[C@H](CNS(N)(=O)=O)C3)[C@H](C)[C@H]12`, the “activation” value is reported as 1.37% (inactive). `CC1(C)CC(O)CC(C)(C)N1[O]` was tested, and the “activation” value was 0.0285% (inactive). For `Nc1ncnc2c1ncn2[C@@H]1O[C@H](CO)[C@@H](O)[C@H]1O`, the “activation” value was -0.874% (inactive).

Source: PubChem BioAssay (Tox21)
% is scaled to controls: 0 for no effect and ±100 for the full control effect.
